Results reported in PubChem BioAssay (NCATS).
Records with an inconclusive call do not appear. The source made the active and inactive calls. Unless noted, calls come from the whole dose curve; as a rule, active = well fitted curve in the direction sought with a large enough effect; inconclusive = small, poorly fitted or top-dose-only effect, or another doubt; inactive = no such curve, though single readings can be large; an effect the other way counts as inactive or inconclusive.

What was measured:
[1] = target: T1, Tyrosine-protein phosphatase non-receptor type substrate 1 (Homo sapiens) + Leukocyte surface antigen CD47 (Homo sapiens) (UniProt P78324+Q08722); test: CD47-SIRPalpha protein protein interaction - LANCE assay qHTS validation (AID 1347057; active = well fitted curve in the direction sought with a large enough effect in the signal ratio, with a control signal flat, not every such curve was filed as active; the % refers to the signal ratio; note: series mostly up to about 38 µM; 0% is about no effect)
T1 sequence (P78324 whole entry, looked up, the tested form may be a part): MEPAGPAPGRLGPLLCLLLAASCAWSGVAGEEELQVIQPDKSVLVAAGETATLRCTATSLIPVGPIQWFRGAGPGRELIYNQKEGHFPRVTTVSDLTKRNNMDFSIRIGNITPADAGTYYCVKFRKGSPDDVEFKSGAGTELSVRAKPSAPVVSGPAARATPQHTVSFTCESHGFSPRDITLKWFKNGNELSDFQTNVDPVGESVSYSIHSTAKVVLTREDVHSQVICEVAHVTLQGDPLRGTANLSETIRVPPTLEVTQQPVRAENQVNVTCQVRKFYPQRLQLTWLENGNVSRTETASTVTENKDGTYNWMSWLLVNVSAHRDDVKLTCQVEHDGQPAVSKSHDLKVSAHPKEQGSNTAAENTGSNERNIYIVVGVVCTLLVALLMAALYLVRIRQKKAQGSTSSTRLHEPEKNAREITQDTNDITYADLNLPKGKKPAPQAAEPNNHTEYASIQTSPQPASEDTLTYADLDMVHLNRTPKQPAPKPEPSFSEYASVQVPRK
T1 sequence (Q08722 whole entry, looked up, the tested form may be a part): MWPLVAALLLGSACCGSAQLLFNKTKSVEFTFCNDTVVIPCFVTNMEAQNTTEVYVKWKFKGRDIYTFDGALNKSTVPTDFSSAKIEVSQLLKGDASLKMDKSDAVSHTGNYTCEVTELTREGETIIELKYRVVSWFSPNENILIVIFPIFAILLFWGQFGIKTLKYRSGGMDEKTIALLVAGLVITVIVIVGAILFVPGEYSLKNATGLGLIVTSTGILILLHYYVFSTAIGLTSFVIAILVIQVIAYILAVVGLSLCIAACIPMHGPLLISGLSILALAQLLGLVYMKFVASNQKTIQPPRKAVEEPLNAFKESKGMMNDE
How it was run: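 Inhibition of soluble CD47/SIRPalpha ectodomain association by titrated compounds, measured as 665/615 nm time-resolved FRET ratio after sequential 30 min room-temperature incubations.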

[2] = target: Parathyroid hormone/parathyroid hormone-related peptide receptor (Homo sapiens) (UniProt Q03431); test: qHTS for PTHR1 Agonists: Optimization Screen against the NCGC LOPAC library (AID 1347079);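 note: GloSensor cAMP luminescence in HEK-293 GP2 cells expressing human PTHR1 with IBMX; 0% is about no effect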
Parathyroid hormone/parathyroid hormone-related peptide receptor (Homo sapiens), sequence (Q03431 whole entry, looked up): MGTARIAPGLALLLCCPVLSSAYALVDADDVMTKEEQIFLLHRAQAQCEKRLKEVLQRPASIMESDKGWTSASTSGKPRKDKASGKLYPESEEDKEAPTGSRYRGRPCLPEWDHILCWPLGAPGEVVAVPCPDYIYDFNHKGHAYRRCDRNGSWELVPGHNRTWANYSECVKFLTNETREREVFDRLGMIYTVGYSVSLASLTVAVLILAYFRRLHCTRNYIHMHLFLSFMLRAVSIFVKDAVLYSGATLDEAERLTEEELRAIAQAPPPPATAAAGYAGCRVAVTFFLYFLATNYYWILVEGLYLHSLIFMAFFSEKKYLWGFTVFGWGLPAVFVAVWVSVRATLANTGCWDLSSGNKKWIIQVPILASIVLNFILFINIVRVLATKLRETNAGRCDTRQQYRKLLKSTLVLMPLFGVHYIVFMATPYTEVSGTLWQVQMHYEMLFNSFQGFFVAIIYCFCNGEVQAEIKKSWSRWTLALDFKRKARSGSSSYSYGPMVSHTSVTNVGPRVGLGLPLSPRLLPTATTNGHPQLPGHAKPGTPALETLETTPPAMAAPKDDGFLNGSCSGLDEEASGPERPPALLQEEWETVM
How it was run: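 Signal increase flags agonism. GP2 cells, derived from HEK-293, express human PTHR1 and a GloSensor cAMP construct.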

[3] = qHTS of pediatric cancer cell lines to identify multiple opportunities for drug repurposing: Primary screen for TC32 cells (AID 1347089); note: nearly all actives have a fitted effect of over 60% in size; note: potency is the fitted concentration of half-maximal effect; for activity change, negative = cytotoxic: % is set by controls: 0 for no effect and ±100 for the full control effect
How it was run: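 In the primary qHTS, MIPE compounds were tested at 11 concentrations (0.78 nM to 46 µM) and NPC compounds at 8 (0.59 nM to 46 µM) on TC32 cells for 48 h. CellTiter-Glo luminescence gave viability.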

[4] = qHTS of pediatric cancer cell lines to identify multiple opportunities for drug repurposing: Primary screen for DAOY cells (AID 1347090); note: nearly all actives have a fitted effect of over 55% in size; note: potency is the fitted concentration of half-maximal effect;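 for activity change, negative = cytotoxic: series mostly up to about 46 µM; plate controls were DMSO for no effect and bortezomib for full effect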
How it was run: (§1)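 Cell viability, CellTiter-Glo luminescence; 500-1,000 cells/well, 8- or 11-point titration, 48 h compound exposure at 37 degrees C, 5% CO2. Controls: DMSO neutral, bortezomib 2.3 µM final as positive.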

[5] = qHTS of pediatric cancer cell lines to identify multiple opportunities for drug repurposing: Primary screen for SJ-GBM2 cells (AID 1347091); note: potency is the fitted concentration of half-maximal effect;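 for activity change, negative = cytotoxic: plate controls were DMSO neutral control for no effect and bortezomib for full effect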
How it was run: as §1

[6] = qHTS of pediatric cancer cell lines to identify multiple opportunities for drug repurposing: Primary screen for A673 cells (AID 1347092); note: nearly all actives have a fitted effect of over 45% in size; note: potency is the fitted concentration of half-maximal effect; for activity change, negative = cytotoxic: % is set by controls: 0 for no effect and ±100 for the full control effect
How it was run: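 48 h compound exposure, A673, 500-1,000 cells/well, 37 degrees C/5% CO2. MIPE: 11-point, 0.78 nM-46 µM; NPC: 8-point, 0.59 nM-46 µM (final). Readout CellTiter-Glo luminescence after 15 min RT.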

[7] = qHTS of pediatric cancer cell lines to identify multiple opportunities for drug repurposing: Primary screen for SK-N-MC cells (AID 1347093); note: potency is the fitted concentration of half-maximal effect;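 for activity change, negative = cytotoxic: series mostly up to about 46 µM; plate controls were DMSO neutral control for no effect and bortezomib for full effect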
How it was run: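 Metabolically active cells were quantified by ATP-dependent luminescence (CellTiter-Glo, 15 min at room temperature) following 48 h treatment. Cells had been plated at 500-1,000 per well and settled for 5 h beforehand.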

[8] = qHTS of pediatric cancer cell lines to identify multiple opportunities for drug repurposing: Primary screen for BT-37 cells (AID 1347094); note: potency is the fitted concentration of half-maximal effect;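 for activity change, negative = cytotoxic: series mostly up to about 57 µM; plate controls were DMSO for no effect and bortezomib for full effect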
How it was run: (§2)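 Viability was measured as metabolically active cells after 48 hours of treatment, read by CellTiter-Glo luminescence. Compounds were tested at multiple final concentrations, giving concentration-response curves.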

[9] = qHTS of pediatric cancer cell lines to identify multiple opportunities for drug repurposing: Primary screen for NB-EBc1 cells (AID 1347095); note: potency is the fitted concentration of half-maximal effect;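 for activity change, negative = cytotoxic: plate controls were DMSO neutral control for no effect and bortezomib for full effect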
How it was run: as §2

[10] = qHTS of pediatric cancer cell lines to identify multiple opportunities for drug repurposing: Primary screen for U-2 OS cells (AID 1347096);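 note: plate controls were DMSO wells for no effect and bortezomib positive control wells for full effect; nearly all actives have a fitted effect of over 50% in size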
How it was run: (§3)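 Cells (500-1,000/well) rested 5 h, then received compounds for 48 h; metabolically active cells were measured by CellTiter-Glo luminescence. Final concentrations spanned up to 46 µM (MIPE, 11-point) or 0.59 nM-46 µM (NPC, 8-point) in primary screens, 11-point in follow-ups.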

[11] = qHTS of pediatric cancer cell lines to identify multiple opportunities for drug repurposing: Primary screen for Saos-2 cells (AID 1347097); note: nearly all actives have a fitted effect of over 40% in size; note: potency is the fitted concentration of half-maximal effect; for activity change, negative = cytotoxic: % is set by controls: 0 for no effect and ±100 for the full control effect
How it was run: as §2

[12] = qHTS of pediatric cancer cell lines to identify multiple opportunities for drug repurposing: Primary screen for SK-N-SH cells (AID 1347098); note: nearly all actives have a fitted effect of over 65% in size; note: potency is the fitted concentration of half-maximal effect
How it was run: as §3

[13] = qHTS of pediatric cancer cell lines to identify multiple opportunities for drug repurposing: Primary screen for NB1643 cells (AID 1347099); note: nearly all actives have a fitted effect of over 50% in size; note: potency is the fitted concentration of half-maximal effect;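 for activity change, negative = cytotoxic: plate controls were DMSO neutral control for no effect and bortezomib positive control for full effect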
How it was run: as §2

[14] = qHTS of pediatric cancer cell lines to identify multiple opportunities for drug repurposing: Primary screen for LAN-5 cells (AID 1347100); note: potency is the fitted concentration of half-maximal effect;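 for activity change, negative = cytotoxic: plate controls were DMSO neutral control for no effect and bortezomib positive control for full effect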
How it was run: as §3

[15] = qHTS of pediatric cancer cell lines to identify multiple opportunities for drug repurposing: Primary screen for Rh18 cells (AID 1347102); note: % is set by controls: 0 for no effect and ±100 for the full control effect; nearly all actives have a fitted effect of over 65% in size
How it was run: as §3

[16] = qHTS of pediatric cancer cell lines to identify multiple opportunities for drug repurposing: Primary screen for OHS-50 cells (AID 1347103); note: nearly all actives have a fitted effect of over 40% in size; note: potency is the fitted concentration of half-maximal effect;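 for activity change, negative = cytotoxic: plate controls were DMSO neutral control for no effect and bortezomib positive control for full effect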
How it was run: as §3

[17] = qHTS of pediatric cancer cell lines to identify multiple opportunities for drug repurposing: Primary screen for RD cells (AID 1347104); note: nearly all actives have a fitted effect of over 55% in size; note: potency is the fitted concentration of half-maximal effect;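 for activity change, negative = cytotoxic: plate controls were DMSO for no effect and bortezomib for full effect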
How it was run: as §2

[18] = target: T1, Tyrosine-protein phosphatase non-receptor type substrate 1 (Homo sapiens) + Leukocyte surface antigen CD47 (Homo sapiens); test: CD47-SIRPalpha protein protein interaction - HTRF assay qHTS validation (AID 1347058; active = well fitted curve in the direction sought with a large enough effect in the signal ratio, not every such curve was filed as active; the % refers to the signal ratio; note: series mostly up to about 38 µM; 0% is about no effect)
How it was run: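 Soluble extracellular domains (6His-CD47, Avi-tag-biotinylated SIRPalpha) in PBS pH 7.4 with 0.05% IGEPAL CA-630. Compounds were preincubated 30 min at RT with CD47 and anti-His-Eu, then SIRPalpha and SAV-XL665 were added. TR-FRET 665/615 ratio.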

[19] = target: T1, Tyrosine-protein phosphatase non-receptor type substrate 1 (Homo sapiens) + Leukocyte surface antigen CD47 (Homo sapiens); test: CD47-SIRPalpha protein protein interaction - Alpha assay qHTS validation (AID 1347059);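 note: bead proximity luminescence from CD47 binding SIRPalpha after compound preincubation with SIRPalpha; % is set by controls: 0 for no effect and ±100 for the full control effect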
How it was run: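 AlphaScreen signal between CD47-His (12.5 nM) and biotin-SIRPalpha (25 nM) soluble extracellular domains, bead-captured via Ni-NTA and streptavidin. Compounds, in 7-point titrations, met SIRPalpha 30 min before CD47; PBS pH 7.4 with 0.05% IGEPAL.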

[20] = qHTS of pediatric cancer cell lines to identify multiple opportunities for drug repurposing: Primary screen for BT-12 cells (AID 1347101); note: nearly all actives have a fitted effect of over 25% in size; note: potency is the fitted concentration of half-maximal effect;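 for activity change, negative = cytotoxic: plate controls were DMSO for no effect and bortezomib positive control for full effect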
How it was run: as §3

CN(C)[C@@H]1C(=O)C(C(N)=O)=C(O)[C@@]2(O)C(=O)C3=C(O)c4c(O)ccc(Cl)c4[C@@H](O)[C@H]3C[C@@H]12
inactive: outcome [1] | outcome [2] | Potency [3] | Potency [4] | Potency [5] | Potency [6] | Potency [7] | Potency [8] | Potency [9] | Potency [10] | Potency [11] | Potency [12] | Potency [13] | Potency [14] | Potency [15] | Potency [16] | Potency [17]

FC(F)(F)c1ccccc1-n1ccnc1
inactive: outcome [18] | Potency [19] | outcome [2] | Potency [3] | Potency [4] | Potency [5] | Potency [6] | Potency [7] | Potency [8] | Potency [9] | Potency [10] | Potency [11] | Potency [13] | Potency [14] | Potency [20] | Potency [15] | Potency [16] | Potency [17]

Cc1ccc(S(=O)(=O)NC(=O)NN2CCCCCC2)cc1
inactive: outcome [18] | Potency [19] | outcome [2] | Potency [3] | Potency [4] | Potency [5] | Potency [6] | Potency [8] | Potency [9] | Potency [10] | Potency [11] | Potency [12] | Potency [13] | Potency [14] | Potency [20] | Potency [16] | Potency [17]

O=C(O)CN(CCN(CC(=O)O)CC(=O)O)CCN(CC(=O)O)CC(=O)O
inactive: outcome [1] | outcome [18] | outcome [2] | Potency [3] | Potency [5] | Potency [6] | Potency [7] | Potency [9] | Potency [10] | Potency [11] | Potency [12] | Potency [13] | Potency [20] | Potency [15] | Potency [16] | Potency [17]

CC(C)COCC(CN(Cc1ccccc1)c1ccccc1)N1CCCC1 (centres undefined)
active: Potency [6] 26.6 µM | Potency [7] 16.8 µM | Potency [8] 27.6 µM | Potency [11] 26.6 µM | Potency [12] 27.3 µM | Potency [13] 29.9 µM | Potency [16] 19.5 µM | Potency [17] 26.6 µM
inactive: outcome [1] | Potency [19] | outcome [2]

CSc1ccc(C(=O)c2[nH]c(=O)[nH]c2C)cc1
inactive: outcome [1] | Potency [19] | Potency [3] | Potency [5] | Potency [6] | Potency [7] | Potency [8] | Potency [9] | Potency [10] | Potency [11] | Potency [12] | Potency [13] | Potency [14] | Potency [20] | Potency [15] | Potency [16] | Potency [17]

CCOC(=O)C1=C(C)NC(C)=C(C(=O)OC)C1c1cccc([N+](=O)[O-])c1 (centres undefined)
inactive: outcome [1] | Potency [19] | outcome [2] | Potency [3] | Potency [4] | Potency [5] | Potency [6] | Potency [8] | Potency [9] | Potency [10] | Potency [12] | Potency [13] | Potency [14] | Potency [20] | Potency [15] | Potency [17]

Nc1nc(N)c2nc(-c3ccccc3)c(N)nc2n1
inactive: outcome [1] | Potency [19] | outcome [2] | Potency [13] | Potency [15]
active: Potency [3] 7.45 µM | Potency [4] 26.6 µM | Potency [5] 6.68 µM | Potency [7] 0.531 µM | Potency [8] 13.8 µM | Potency [9] 8.41 µM | Potency [14] 13.3 µM | Potency [20] 13.8 µM | Potency [17] 23.7 µM

CN1CCN(CC(=O)N2c3ccccc3C(=O)Nc3cccnc32)CC1
inactive: outcome [1] | Potency [19] | outcome [2] | activity change, negative = cytotoxic [3] 4.32% [at 4.81 µM] | activity change, negative = cytotoxic [4] 1.05% [at 4.84 µM] | activity change, negative = cytotoxic [5] 3.45% [at 4.84 µM] | activity change, negative = cytotoxic [6] 5.45% [at 4.84 µM] | activity change, negative = cytotoxic [7] -2.23% [at 4.84 µM] | activity change, negative = cytotoxic [8] 11.8% [at 6.03 µM] | activity change, negative = cytotoxic [9] 16.9% [at 4.84 µM] | activity change, negative = cytotoxic [10] 4.1% [at 4.84 µM] | activity change, negative = cytotoxic [11] -2.29% [at 4.84 µM] | activity change, negative = cytotoxic [12] 4.46% [at 6 µM] | activity change, negative = cytotoxic [13] 9.59% [at 4.84 µM] | activity change, negative = cytotoxic [14] 10.3% [at 4.84 µM] | activity change, negative = cytotoxic [20] 5.59% [at 6.03 µM] | activity change, negative = cytotoxic [15] 9.39% [at 4.84 µM] | activity change, negative = cytotoxic [16] 7.59% [at 6.18 µM] | activity change, negative = cytotoxic [17] 6.71% [at 4.84 µM]

C[C@]12CC[C@@H]3c4ccc(O)cc4C[C@@H](CCCCCCCCCS(=O)CCCC(F)(F)C(F)(F)F)[C@H]3[C@@H]1CC[C@@H]2O (some centres undefined)
inactive: outcome [18] | Potency [19] | outcome [2] | Potency [3] | Potency [4] | Potency [6] | Potency [8] | Potency [9] | Potency [10] | Potency [13] | Potency [14] | Potency [20] | Potency [15] | Potency [17]
active: Potency [7] 9.44 µM

CCCN(CCC)CCc1cccc2c1CC(=O)N2
inactive: outcome [18] | Potency [19] | outcome [2] | Potency [3] | Potency [4] | Potency [5] | Potency [6] | Potency [7] | Potency [8] | Potency [9] | Potency [10] | Potency [12] | Potency [13] | Potency [14] | Potency [20] | Potency [15] | Potency [16] | Potency [17]

CCn1nc(C(=O)O)c(=O)c2cc3c(cc21)OCO3
inactive: outcome [1] | Potency [19] | outcome [2] | Potency [5] | Potency [6] | Potency [7] | Potency [8] | Potency [9] | Potency [10] | Potency [11] | Potency [12] | Potency [13] | Potency [14] | Potency [20] | Potency [16] | Potency [17]

CC(C)(C)c1ccc(C(=O)CCCN2CCC(OC(c3ccccc3)c3ccccc3)CC2)cc1
inactive: outcome [1] | Potency [19] | outcome [2] | Potency [3] | Potency [12]
active: Potency [5] 26.6 µM | Potency [7] 21.1 µM | Potency [8] 27.6 µM | Potency [11] 26.6 µM | Potency [20] 19.5 µM | Potency [16] 15.5 µM | Potency [17] 21.1 µM

NS(=O)(=O)c1cc2c(cc1Cl)NC(C1CC3C=CC1C3)NS2(=O)=O (centres undefined)
inactive: outcome [1] | Potency [19] | outcome [2] | Potency [3] | Potency [4] | Potency [5] | Potency [6] | Potency [7] | Potency [8] | Potency [9] | Potency [10] | Potency [11] | Potency [12] | Potency [13] | Potency [14] | Potency [20] | Potency [16] | Potency [17]
